Common to all, as to set-up: scale not given: direction of the effect not stated beside the values
Experiment [1] has as its target Protein translocase subunit SecA (Escherichia coli (strain K12)) (UniProt P10408). Description: Assay to Identify E. coli SecA ATPase Inhibitors. The following applies: 30 µM. It counts as functional.
The target in experiment [2] is T1, Ubiquitin-activating enzyme e1, putative (Leishmania donovani (strain BPK282A1)) (UniProt E9BSI1).
T1 sequence (whole entry): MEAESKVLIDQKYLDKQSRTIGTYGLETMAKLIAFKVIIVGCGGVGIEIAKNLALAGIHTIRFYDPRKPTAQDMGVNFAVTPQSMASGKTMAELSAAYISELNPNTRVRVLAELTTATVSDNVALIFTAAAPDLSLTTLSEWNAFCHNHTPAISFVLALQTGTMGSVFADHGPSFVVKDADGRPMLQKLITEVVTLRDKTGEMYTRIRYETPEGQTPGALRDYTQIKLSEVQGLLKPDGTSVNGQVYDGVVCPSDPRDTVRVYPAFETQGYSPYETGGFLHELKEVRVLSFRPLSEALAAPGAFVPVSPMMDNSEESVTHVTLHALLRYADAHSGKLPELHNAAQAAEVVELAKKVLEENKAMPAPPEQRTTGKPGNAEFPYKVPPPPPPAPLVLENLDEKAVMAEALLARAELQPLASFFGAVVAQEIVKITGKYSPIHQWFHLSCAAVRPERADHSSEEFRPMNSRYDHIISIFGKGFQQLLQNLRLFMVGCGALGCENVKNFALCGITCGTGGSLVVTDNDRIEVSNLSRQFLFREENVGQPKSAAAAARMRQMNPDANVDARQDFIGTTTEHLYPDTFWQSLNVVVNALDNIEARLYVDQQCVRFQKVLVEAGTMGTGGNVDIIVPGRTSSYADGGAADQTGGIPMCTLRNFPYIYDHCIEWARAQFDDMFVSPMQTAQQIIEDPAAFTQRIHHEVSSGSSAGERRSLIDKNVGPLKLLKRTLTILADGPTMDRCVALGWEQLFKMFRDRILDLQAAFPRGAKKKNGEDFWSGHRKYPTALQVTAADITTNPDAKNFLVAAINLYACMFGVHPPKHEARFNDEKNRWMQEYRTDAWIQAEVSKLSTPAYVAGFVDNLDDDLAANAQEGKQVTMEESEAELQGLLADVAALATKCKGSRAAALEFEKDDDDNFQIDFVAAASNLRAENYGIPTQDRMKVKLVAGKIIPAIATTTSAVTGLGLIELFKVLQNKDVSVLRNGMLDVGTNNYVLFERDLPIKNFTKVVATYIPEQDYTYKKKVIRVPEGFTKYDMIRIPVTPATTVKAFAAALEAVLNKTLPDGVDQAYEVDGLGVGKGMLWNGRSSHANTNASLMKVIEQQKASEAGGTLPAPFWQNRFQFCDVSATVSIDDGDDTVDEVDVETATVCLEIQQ
Kind of experiment: Leishmania donovani Ubiquitin Activating Enzyme (LdE1). It counts as functional. The following applies: 30 µM.

Experiment [3] concerns the target AMP-activated protein kinase, AMPK (Homo sapiens) (UniProt P54646+O43741+P54619+Q9UGJ0+Q9Y478+Q13131+Q9UGI9). Description: AMP-dependent Kinase enzyme assay. An in vitro enzyme assay that detects ADP turnover that is directly proportional to AMPK activity. This uses naive AMPK that is activated during the assay with MK-8722. It counts as functional. The following applies: 30 µM.

For experiment [4], the target named is Sialic acid-binding Ig-like lectin 9 (Homo sapiens) (UniProt Q9Y336). Kind of experiment: Hs-Siglec9 ALPHAscreen SOP 20170721. To be noted: 10 µM. For orientation: Bead proximity is the source of the signal in Alpha formats.
Experiment [5] relates to Trypanosoma cruzi. Description: Trypanosoma cruzi phosphomannomutase and mannose-1-phosphate guanylyltransferase assay. It counts as functional. To be noted: 10 µM.
For experiment [6], the target named is T2, Arginase-2, mitochondrial (Homo sapiens) (UniProt P78540).
T2 sequence (whole entry): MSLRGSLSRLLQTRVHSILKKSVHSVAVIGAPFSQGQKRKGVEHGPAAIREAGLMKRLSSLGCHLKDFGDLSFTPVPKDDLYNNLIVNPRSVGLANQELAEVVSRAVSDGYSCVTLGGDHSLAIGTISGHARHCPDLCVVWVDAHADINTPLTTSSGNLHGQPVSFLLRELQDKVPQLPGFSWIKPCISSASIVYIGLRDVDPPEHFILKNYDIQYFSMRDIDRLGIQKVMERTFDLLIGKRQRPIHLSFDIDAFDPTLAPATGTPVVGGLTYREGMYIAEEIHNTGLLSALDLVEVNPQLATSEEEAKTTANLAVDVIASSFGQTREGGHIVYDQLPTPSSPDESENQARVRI
Kind of experiment: in vitro enzyme assay to detect the production of urea directly proportional to the activity of Arginase II. Note: in the data most compounds retested in dose-response had high values. It counts as functional. To be noted: 33.3 µM.

The target in experiment [7] is T3, Proteasome subunit beta (Trypanosoma cruzi) (UniProt O96673).
T3 sequence (whole entry): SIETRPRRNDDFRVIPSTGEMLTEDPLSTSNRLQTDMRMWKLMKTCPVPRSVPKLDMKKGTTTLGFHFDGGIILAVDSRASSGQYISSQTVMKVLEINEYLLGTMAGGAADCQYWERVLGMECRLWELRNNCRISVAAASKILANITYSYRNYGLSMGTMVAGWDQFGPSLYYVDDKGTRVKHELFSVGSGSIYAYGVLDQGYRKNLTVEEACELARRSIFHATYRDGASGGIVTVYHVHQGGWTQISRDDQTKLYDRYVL
Kind of experiment: Trypanosoma cruzi proteasome chymotrypsin-like activity (TcProtChymo) assay. Note: in the data most compounds retested in dose-response had high values. It counts as functional. The following applies: 9.37 µM.

The species entered for experiment [8] is Homo sapiens. Kind of experiment: To identify inhibition of the IFN signalling (Jak-Stat) pathway via expression of an eGFP reporter gene under the control of an IFN-stimulated response element (ISRE) containing MxA promoter. It counts as functional. The following applies: 30 µM. A general note: Reporter assays use an easily measured gene product as a stand-in for the process of interest.

Experiment [9] addresses T4, Tyrosyl-tRNA synthetase, putative (Trypanosoma cruzi (strain CL Brener)) (UniProt Q4DSP6).
T4 sequence (whole entry): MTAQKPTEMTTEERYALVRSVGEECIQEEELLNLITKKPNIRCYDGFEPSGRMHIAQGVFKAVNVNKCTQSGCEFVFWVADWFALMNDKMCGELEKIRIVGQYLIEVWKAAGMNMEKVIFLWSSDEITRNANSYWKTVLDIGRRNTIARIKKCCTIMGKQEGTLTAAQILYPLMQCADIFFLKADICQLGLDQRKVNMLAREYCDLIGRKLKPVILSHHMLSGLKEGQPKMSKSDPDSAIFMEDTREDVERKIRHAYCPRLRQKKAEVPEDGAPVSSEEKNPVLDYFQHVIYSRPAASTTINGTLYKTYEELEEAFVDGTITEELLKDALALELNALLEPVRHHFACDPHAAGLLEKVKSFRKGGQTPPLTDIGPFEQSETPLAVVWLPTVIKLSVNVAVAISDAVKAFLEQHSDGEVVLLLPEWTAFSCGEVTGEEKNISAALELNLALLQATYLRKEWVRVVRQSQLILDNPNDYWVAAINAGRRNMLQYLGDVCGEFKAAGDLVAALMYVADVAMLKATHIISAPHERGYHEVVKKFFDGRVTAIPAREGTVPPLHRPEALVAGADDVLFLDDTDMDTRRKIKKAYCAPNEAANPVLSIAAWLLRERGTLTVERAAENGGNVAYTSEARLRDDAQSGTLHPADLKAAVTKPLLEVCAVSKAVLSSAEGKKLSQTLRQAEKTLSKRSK
Description: Trypanosoma cruzi tyrosyl tRNA synthetase (TcYRS) _High Tyrosine SOP. Note: in the data most compounds retested in dose-response had high values. It counts as functional. To be noted: 30 µM.

For experiment [10], the target named is T4, Tyrosyl-tRNA synthetase, putative (Trypanosoma cruzi (strain CL Brener)). Kind of experiment: Trypanosoma cruzi tyrosyl tRNA synthetase (TcYRS) SOP. To be noted: 30 µM. It counts as functional.
The target in experiment [11] is Chromo domain-containing protein 1 (Saccharomyces cerevisiae (strain ATCC 204508 / S288c) (Baker's yeast)) (UniProt P32657). Description: ScCHD-1 Enzyme Inhibition Assay. Note: in the data most compounds retested in dose-response had high values. It counts as functional. The following applies: 30 µM.

For some of these results: Measured potencies and affinities stand elsewhere.

This is an account of results in ChEMBL document CHEMBL3988442, “University of Dundee, Small-Polar-MMV Screening Library” (2021).

Chain of Protein translocase subunit SecA (Escherichia coli (strain K12)) (P10408 whole entry): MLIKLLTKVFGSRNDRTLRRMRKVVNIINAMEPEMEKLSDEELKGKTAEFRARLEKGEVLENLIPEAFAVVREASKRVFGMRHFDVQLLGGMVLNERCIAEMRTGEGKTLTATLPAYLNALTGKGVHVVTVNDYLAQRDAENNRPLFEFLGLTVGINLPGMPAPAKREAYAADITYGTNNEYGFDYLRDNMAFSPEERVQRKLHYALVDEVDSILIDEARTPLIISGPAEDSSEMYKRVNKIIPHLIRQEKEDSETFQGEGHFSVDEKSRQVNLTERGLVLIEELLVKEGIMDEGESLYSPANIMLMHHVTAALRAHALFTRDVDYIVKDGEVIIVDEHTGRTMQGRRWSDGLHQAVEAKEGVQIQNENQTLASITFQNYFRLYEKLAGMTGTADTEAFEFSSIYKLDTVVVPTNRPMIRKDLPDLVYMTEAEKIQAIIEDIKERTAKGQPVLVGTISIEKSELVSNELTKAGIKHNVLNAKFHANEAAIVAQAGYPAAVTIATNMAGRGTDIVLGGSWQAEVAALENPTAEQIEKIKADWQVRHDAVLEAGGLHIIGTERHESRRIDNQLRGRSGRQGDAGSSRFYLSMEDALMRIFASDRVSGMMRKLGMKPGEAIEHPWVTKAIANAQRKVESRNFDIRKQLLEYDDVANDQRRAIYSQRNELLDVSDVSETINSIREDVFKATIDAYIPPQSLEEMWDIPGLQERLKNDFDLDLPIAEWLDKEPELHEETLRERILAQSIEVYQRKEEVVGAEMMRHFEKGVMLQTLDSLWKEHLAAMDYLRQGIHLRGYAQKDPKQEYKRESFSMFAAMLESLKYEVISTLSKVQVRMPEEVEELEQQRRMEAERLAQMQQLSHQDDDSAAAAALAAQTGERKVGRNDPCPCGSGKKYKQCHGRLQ
Chain of Chromo domain-containing protein 1 (Saccharomyces cerevisiae (strain ATCC 204508 / S288c) (Baker's yeast)) (P32657 whole entry, the tested form may be a part): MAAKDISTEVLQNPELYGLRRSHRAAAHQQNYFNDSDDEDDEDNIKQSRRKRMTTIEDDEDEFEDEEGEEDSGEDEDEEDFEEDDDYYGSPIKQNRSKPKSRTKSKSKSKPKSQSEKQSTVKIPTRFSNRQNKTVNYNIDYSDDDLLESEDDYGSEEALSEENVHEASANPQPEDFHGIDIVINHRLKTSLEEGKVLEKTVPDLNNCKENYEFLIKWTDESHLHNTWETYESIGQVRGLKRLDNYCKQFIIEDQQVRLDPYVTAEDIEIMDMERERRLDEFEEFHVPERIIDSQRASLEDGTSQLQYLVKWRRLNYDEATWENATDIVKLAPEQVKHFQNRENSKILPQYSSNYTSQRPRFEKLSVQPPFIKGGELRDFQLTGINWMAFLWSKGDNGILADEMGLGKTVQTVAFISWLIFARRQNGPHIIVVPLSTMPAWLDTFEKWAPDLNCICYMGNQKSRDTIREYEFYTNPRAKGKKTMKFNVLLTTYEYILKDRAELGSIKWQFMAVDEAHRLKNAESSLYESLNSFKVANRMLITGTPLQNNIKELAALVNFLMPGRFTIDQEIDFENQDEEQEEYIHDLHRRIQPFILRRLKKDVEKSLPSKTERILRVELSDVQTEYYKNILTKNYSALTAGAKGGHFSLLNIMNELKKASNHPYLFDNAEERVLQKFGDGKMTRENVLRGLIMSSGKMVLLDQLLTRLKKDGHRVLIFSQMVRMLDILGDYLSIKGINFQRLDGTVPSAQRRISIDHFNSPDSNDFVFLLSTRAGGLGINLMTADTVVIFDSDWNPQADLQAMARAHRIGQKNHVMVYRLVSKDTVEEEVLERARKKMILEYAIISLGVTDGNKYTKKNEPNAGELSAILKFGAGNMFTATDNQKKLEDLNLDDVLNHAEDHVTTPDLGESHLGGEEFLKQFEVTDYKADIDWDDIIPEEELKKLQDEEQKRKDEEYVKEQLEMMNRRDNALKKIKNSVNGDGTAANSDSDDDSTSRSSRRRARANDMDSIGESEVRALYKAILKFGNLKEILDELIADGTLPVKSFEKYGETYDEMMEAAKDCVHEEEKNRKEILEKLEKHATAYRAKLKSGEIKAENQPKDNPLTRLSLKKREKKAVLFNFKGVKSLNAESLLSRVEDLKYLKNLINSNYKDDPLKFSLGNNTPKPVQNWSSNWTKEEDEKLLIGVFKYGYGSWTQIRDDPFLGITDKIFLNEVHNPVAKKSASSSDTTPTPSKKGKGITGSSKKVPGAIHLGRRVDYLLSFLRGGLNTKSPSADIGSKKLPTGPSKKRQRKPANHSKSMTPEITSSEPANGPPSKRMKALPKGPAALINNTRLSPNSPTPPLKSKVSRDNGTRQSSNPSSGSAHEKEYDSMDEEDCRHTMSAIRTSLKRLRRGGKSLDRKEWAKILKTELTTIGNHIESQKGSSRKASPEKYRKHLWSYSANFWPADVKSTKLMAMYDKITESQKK
Chain of Sialic acid-binding Ig-like lectin 9 (Homo sapiens) (Q9Y336 whole entry): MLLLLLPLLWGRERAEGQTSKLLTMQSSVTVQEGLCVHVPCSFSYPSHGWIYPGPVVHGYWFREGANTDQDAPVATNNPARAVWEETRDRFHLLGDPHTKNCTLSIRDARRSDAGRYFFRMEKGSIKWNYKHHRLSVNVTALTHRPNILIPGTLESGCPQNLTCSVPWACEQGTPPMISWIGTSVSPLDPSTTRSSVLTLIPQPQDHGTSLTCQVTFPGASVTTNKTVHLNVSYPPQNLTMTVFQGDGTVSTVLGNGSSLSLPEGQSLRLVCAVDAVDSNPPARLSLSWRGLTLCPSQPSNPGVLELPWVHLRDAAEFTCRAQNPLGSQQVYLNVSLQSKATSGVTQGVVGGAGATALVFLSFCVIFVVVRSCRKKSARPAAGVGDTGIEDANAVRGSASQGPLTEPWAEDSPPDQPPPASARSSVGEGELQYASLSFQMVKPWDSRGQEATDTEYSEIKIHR

Turning to `Cc1cc(C)nc(NC(=O)C(C)Oc2ccc3c(c2)OCO3)n1` (stereo unspecified), the Percent Effect was -1.24% in [1]; 5.2% in experiment [2]; -2.31% in [3]; 4.95% in experiment [4]; 5.21% in experiment [5]; 0% in experiment [6]. Besides, the Percent Effect in experiment [7] is 19.6%; in experiment [8], 5.23%; in [9], 8.6%; in [10], 18.5%; in experiment [11], -2.76%.

As to `CCS(=O)(=O)N1CCC2(CCC2NC(=O)c2ccn(C)c2)CC1` (stereo unspecified), the Percent Effect in [1] was -3.75%; in experiment [2], 10.8%; in experiment [3], 1.1%; in experiment [4], -0.914%; in experiment [5], 3.62%; in experiment [6], -6.69%. Besides, the Percent Effect in experiment [7] was 18.8%; in experiment [8] it was -26%; in experiment [9], 4.32%; in experiment [10], 15.4%; in [11] it was -3.62%.

As for `CC(C)COCC(NC(=O)c1cccnc1)c1ccco1` (stereo unspecified), the Percent Effect is -5.15% in [1]; 10.8% in experiment [2]; -37.5% in [3]; 3.03% in [4]; 0.0943% in [5]; -4.01% in experiment [6]. For the same molecule, the Percent Effect is -0.54% in experiment [7]; 16.3% in [8]; 9.36% in [9]; 11.1% in experiment [10]; -5.14% in experiment [11].

Turning to `CC(C)(C)C(=O)NCCC(=O)NS(=O)(=O)c1ccc2c(c1)OCCO2`, the Percent Effect in experiment [1] is -4.61%; in [2], 5.48%; in experiment [3], 0.75%; in experiment [4], 8.35%; in [5], 7.64%; in experiment [6], -0.909%. Also, the Percent Effect is 7.1% in experiment [7]; -22.6% in [8]; 5.38% in [9]; 10% in [10]; -1.32% in experiment [11].

For `CCCN1CCN(C(=O)c2scnc2C)CC1`, the Percent Effect was -7.16% in experiment [1]; 10.5% in experiment [2]; 0.673% in experiment [3]; 9.57% in [4]; 2.82% in experiment [5]; 0% in experiment [6]. Besides, the Percent Effect in experiment [7] is 9.3%; in [8] it was -10.2%; in [9], 1.06%; in experiment [10], 10.4%; in experiment [11] it was -4.16%.

For `COc1ccc(CC(=O)N(C)Cc2nnc3ccccn23)cc1`, the Percent Effect is -4.71% in [1]; 26% in experiment [2]; 2.72% in experiment [3]; -2.77% in experiment [4]; 3.62% in [5]; -6.53% in experiment [6]. The Percent Effect was found to be 17.1% in [7]; 12.6% in experiment [8]; 8.57% in experiment [9]; 25.9% in experiment [10]; 77.9% in experiment [11].

As for `COCCOc1ccccc1CNCc1c(C)nn(C)c1N(C)C`, the Percent Effect was -4.61% in experiment [1]; 8.11% in experiment [2]; -17.4% in experiment [3]; -0.683% in [4]; -2.92% in [5]; -0.802% in experiment [6]. In addition, the Percent Effect in experiment [7] was 1.26%; in experiment [8], -12%; in [9], 5.42%; in experiment [10] it was 11.1%; in experiment [11], -4.5%.

As for `Cc1nc(CN2CCCN(C(=O)C(C)OCC3CC3)CC2)cs1` (stereo unspecified), the Percent Effect in [1] is -1.24%; in experiment [2] it was 3.8%; in experiment [3], 0.098%; in experiment [4] it was 0.839%; in experiment [5] it was 3.38%; in experiment [6], 0.215%. The Percent Effect is 10.6% in [7]; 4.67% in [8]; 3.12% in experiment [9]; 2.53% in experiment [10]; -18.2% in experiment [11].

With `NC(=O)N1CC[C@H](O)[C@@H]1Cc1cccnc1`, the Percent Effect in experiment [1] was -2.51%; in [2], 2.7%; in [3], 6.84%; in experiment [4], -5.75%; in [5] it was -9.48%; in [6] it was 4.78%. In addition, the Percent Effect in experiment [7] is 24%; in experiment [8] it was 5.65%; in experiment [9] it was 0%; in experiment [10], 7.69%; in experiment [11], -2.76%.

As for `CCOc1ccc(Cl)c(C(=O)N2CCN(c3cnccn3)CC2)n1`, the Percent Effect in [1] is -4.82%; in [2], 23.4%; in experiment [3], -2.68%; in [4], 6.96%; in experiment [5], 8.43%; in experiment [6], 1.42%. Further, the Percent Effect was 15.5% in experiment [7]; 17.5% in experiment [8]; 10.7% in experiment [9]; 24.4% in experiment [10]; -12.4% in experiment [11].

For the molecule `CCOCC(=O)N1CCC(Oc2ccc(C(F)(F)F)cn2)CC1`, the Percent Effect in experiment [1] was 0.852%; in [2], 5.2%; in experiment [3], 2.97%; in experiment [4], 4.76%; in [5], -5.42%; in [6], 13.6%. For the same molecule, the Percent Effect in [7] was 15.1%; in experiment [8], 12.1%; in experiment [9] it was 0%; in experiment [10], 3.85%; in experiment [11], -4.83%.
